Data published in PMC5540273 (PLoS ONE, 2017).

system: CSNK1A1L; settings: concentration: 1 μM, replicates: in singlicate; n = 1
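Further: KINOMEscan kinase panel screen.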

| Compound | %Inh [%] |
| --- | --- |
| CN1CCN(CCCNc2nccc(-c3c(-c4ccc(F)cc4)nn4cc(C(F)(F)F)ccc34)n2)CC1 [GW621581] | 12 |
| C[C@@H]1CC[C@@H](C(=O)Nc2ccccc2)CN1c1cc(-c2ccc3c(N)n[nH]c3c2)nc(N)n1 [GSK2286062] | 6 |
| Cl.Cl.NCC(NCc1ccc(-c2ccnc3[nH]ccc23)s1)c1ccccc1 (stereo not drawn) [GSK1321565] | 16 |
| Nc1n[nH]c2cnc(-c3ccccc3)cc12 [SB-642124] | 8 |
| COc1cccc(NC(=O)NC2CCN(c3ccnc(Nc4cc(OC)c(OC)c(OC)c4)n3)C2)c1 (stereo not drawn) [GSK1379763] | 0 |
| COc1cccc(C(=O)Nc2cccc(Oc3ccc4nc(NC(=O)C5CC5)cn4n3)c2)c1 | 17 |
| c1ccc(-c2n[nH]cc2Nc2ccnc3ccccc23)nc1 [GW694077] | 20 |
| O=C(Nc1cccc(-c2nn3ccccc3c2-c2ccnc(Nc3cccc(C(F)(F)F)c3)n2)c1)c1c(F)cccc1F [GSK292658] | 5 |
| CSc1cccc2c(-c3ccncn3)c(-c3ccc(F)cc3)nn12 [GW514786] | 21 |
| COc1ccc(CNC(=O)NC2CCN(c3ccnc(Nc4ccc(F)cc4)n3)CC2)cc1 [GSK1379788] | 9 |
| COCCOCCOc1cc2ncc3c4ccc(C#N)cc4[nH]c3c2cc1OC | 8 |
| FC(F)(F)c1ccc(/C=C/c2cncnc2Nc2ccc3[nH]c(Cc4ccccc4)nc3c2)cc1 [GW709199] | 36 |
| COc1cc(Nc2nccc(N3CCC(NC(=O)Nc4cccc(C(C)=O)c4)C3)n2)cc(OC)c1OC (stereo not drawn) [GSK1379753] | 0 |
| O=C(O)C(F)(F)F.O=C(O)C(F)(F)F.O=c1[nH]ccc2nc(N[C@@H]3CCCNC3)nc(Nc3ccc(S(=O)(=O)N4CCOCC4)cc3)c12 [GSK2177277] | 99.7 |
| Cc1ccc(C(=O)N2CC[C@@H](O)C2)cc1-n1c(C)cc(OCc2ccc(F)cc2F)c(Br)c1=O | 0 |
| Cl.c1ccc(-c2ccc3c(Nc4ccc5[nH]ccc5c4)ccnc3c2)nc1 [GW440138] | 0 |
| CCCCc1nn2ncccc2c1-c1ccnc(Nc2ccc(N3CCN(C)CC3)cc2)n1 [GW684941] | 46 |

| Compound | %Inh [%] |
| --- | --- |
| COc1ccc(Nc2nccc(NCCNC(=O)c3cc4ccccc4s3)n2)cc1 [GSK1379896] | 0 |
| COc1ccc(Nc2nccc(N3CCC(NC(=O)Nc4cccc(OC)c4)C3)n2)cc1 (stereo not drawn) [GSK1379742] | 19 |
| O=C(Nc1ccccc1F)NC1CCN(c2ccnc(Nc3ccc(F)cc3)n2)CC1 [GSK1379800] | 27 |
| Cn1cc(-c2ccc3c(c2)CCN3C(=O)Cc2cccc(F)c2)c2c(N)ncnc21 [GSK2603358] | 5 |
| CCc1ccc(-c2ccc3c(c2)-c2c(cnn2C)S(=O)(=O)N3C)cc1 | 0 |
| COc1cc(Nc2nccc(-c3c(-c4cccc(NC(=O)c5c(F)cccc5F)c4)nn4ccccc34)n2)cc(OC)c1OC [GSK323521] | 15 |
| O=C(Nc1cccc(Oc2ccc3nc(NC(=O)C4CC4)cn3n2)c1)c1ccccc1C(F)(F)F | 0 |
| O=c1[nH]cc(-c2ccc(N3CCOCC3)cc2)c2sc(-c3cn[nH]c3)cc12 [GSK2276055] | 44 |
| Cc1cccc(Nc2nc(N[C@H]3CCNC3)ncc2C(N)=O)c1.Cl [GSK2197149] | 78 |
| Nc1ncc(-c2cccnc2)c2scc(-c3ccc4c(c3)CCN4C(=O)Cc3ccccc3)c12 [GSK683281] | 21 |
| Cl.Cl.NCC(C(=O)Nc1cc(Br)c(-c2ccnc3[nH]ccc23)s1)c1ccccc1 (stereo not drawn) [GSK1269851] | 19 |
| Fc1ccc(-c2ncn(C3CCNCC3)c2-c2ccnc(Oc3ccc(-c4ccccc4)cc3)n2)cc1 [SB-245391] | 71 |
| Cl.c1ccc(-c2ccc3c(Nc4ccc5[nH]ncc5c4)ccnc3c2)nc1 [GW440137] | 0 |
| Cl.NC(=O)c1cccc(Nc2nccc(Nc3ccc(Oc4c(Cl)cccc4Cl)c(Cl)c3)n2)c1 [GW659009] | 0 |
| O=C(Nc1cccc(-c2nn3ncccc3c2-c2ccnc(Nc3ccccc3)n2)c1)c1c(F)cccc1F [GSK198271] | 2 |
| COC(=O)Nc1nc2ccc(Oc3ccc(NC(=O)Nc4cc(C(F)(F)F)ccc4F)cc3)cc2n1C.Cl [GW692089] | 0 |
